Here are results for 40 compounds from PubChem BioAssay (Tox21).

Activity calls are given as the source filed them. Calls follow the shape of the dose curve; as a rule, active = well fitted activation curve with a large enough effect in the repeat runs; inconclusive = weak or mixed curves; inactive = flat fitted curve, though single readings scatter.

The experiment can be described thus: Caspase-3/7 induction in CHO-K1 cells by small molecules, qHTS assay (AID 1346980). Also: nearly all actives have a fitted effect of over 15% in size. The conditions noted are these: CHO-K1 caspase-3/7 induction, Caspase-Glo luminescence, 17 h; series mostly up to 92.4 µM. The text has this: National Center for Advancing Translational Sciences [NCATS]
NIH Chemical Genomics Center [NCGC]
U.S. Environmental Protection Agency [EPA]
National Institutes of Environmental Health Sciences [NIEHS]
National Toxicology Program [NTP]
Apoptosis is a process of programmed cell death and plays a central role in the development of multicellular organisms. It is a highly regulated process and induces cell death by activating caspases, which are the members of cysteine aspartic acid-specific protease (caspase) family. Caspases involved in apoptosis are classified by their mechanism of action as initiator caspases (caspase-2, -8, -9 and -10) and executioner caspases (caspase-3, -6, and -7). Inhibition of apoptosis results in number of cancers, autoimmune diseases, inflammatory diseases and viral infection. To identify small molecule compounds that induce apoptosis, a homogeneous, luminescent Caspase-Glo 3/7 assay was used. Wild type CHO-K1 cells were used to screen Tox21 libraries for identifying caspase-3/7 activity inducers.
CHO-K1 cells were dispensed at 1,500 per well in 5uL of culture medium into white solid bottom 1536-well plates (Corning Life Sciences, Corning, NY) using a Multidrop Combi (Thermo Scientific, Waltham, MA) dispenser. The assay plates were incubated at 37 C and 5% CO2 for 5hr, and then 23nL of compounds dissolved in DMSO and positive control were transferred using a Pintool station (Wako, San Diego, CA). The assay plates were incubated at 37C and 5% CO2 for 17hr. For caspase-3/7 activity read, 4uL of Caspase-Glo 3/7 reagent (Promega Corporation, Madison, WI) was added to each well of the assay plates using Flying Reagent Dispenser (FRD, Aurora Discovery, San Diego, CA) and incubated the assay plates at room temperature for 30min. The luminescence signal was quantified using a ViewLux plate reader (Perkin Elmer, Shelton, CT).
For `O=C(CO)[C@@H](O)[C@H](O)[C@@H](O)CO`, the compound was called inactive. The value for `Cc1ccc(C(=O)Nc2ccc(S(=O)(=O)O)c3cc(S(=O)(=O)O)cc(S(=O)(=O)O)c23)cc1NC(=O)c1cccc(NC(=O)Nc2cccc(C(=O)Nc3cc(C(=O)Nc4ccc(S(=O)(=O)O)c5cc(S(=O)(=O)O)cc(S(=O)(=O)O)c45)ccc3C)c2)c1` was “inactive”. As for `COc1ccc2cc1Oc1cc3c(cc1OC)CC[N+](C)(C)[C@H]3Cc1ccc(cc1)Oc1c(OC)c(OC)cc3c1[C@@H](C2)[N+](C)(C)CC3`, the compound was classed as inactive. Turning to `C1CCC2=NCCCN2CC1`, the result was inactive. The value for `N[C@@H](CCC(=O)O)C(=O)O` was “inactive”; that for `CCCCCCCCCCCCSC` was “inactive”; that for `C=CC(=O)OCCCl` was “inactive”. `Cc1nc2ccc(CN(C)c3ccc(C(=O)N[C@@H](CCC(=O)O)C(=O)O)s3)cc2c(=O)[nH]1`: the result was inactive.

Turning to `CC(=O)c1ccc2ccccc2c1`, the compound was classed as inactive. For the compound `[K+]`, the call was inactive.

`O=C(O)CC(C(=O)O)S(=O)(=O)O` (stereo not given): the compound was classed as inactive.

Regarding `O=[N+]([O-])c1cncn1CCN1CCOCC1`, the compound was classed as inactive. Take `NO`: the compound was called inactive. The result for `CN1[C@@H]2CC[C@H]1CC(OC(=O)C(O)c1ccccc1)C2` (stereo not given in full) reads “inactive”; that for `COc1ccnc(CS(=O)c2nc3cc(OC(F)F)ccc3[nH]2)c1OC` (stereo not given), “inactive”; that for `CC1=CC(=O)[C@H]2C[C@@H]1C2(C)C`, “inactive”. As for `CCOc1ccccc1OCC`, the call was inactive. Regarding `NC(=O)N[C@@H](CCC(=O)O)C(=O)O`, the call was inactive. Take `CCCCc1nc(Cl)c(CO)n1Cc1ccc(-c2ccccc2-c2nn[nH]n2)cc1`: the call was inactive. Take `CC(C)[C@H]1CC[C@@H](C)CC1=O`: the compound was classed as inactive.

On to `O=C(O)CNC(=O)c1ccc(CO)o1`, for which the outcome was inactive. The result for `C[C@H]1C[C@H]2[C@@H]3CCC4=CC(=O)C=C[C@]4(C)[C@H]3C(=O)C[C@]2(C)[C@@]1(O)C(=O)CO` reads “inactive”; that for `CCCCCCCC1CCCC1=O` (stereo not given), “inactive”. As for `Nc1ccn([C@@H]2O[C@H](CO)[C@@H](O)C2O)c(=O)n1` (stereo not given in full), the compound was called inactive.

With `O=Cc1cccc(Br)c1`, the outcome was inactive. The value for `CCN[C@H]1C[C@H](C)S(=O)(=O)c2sc(S(N)(=O)=O)cc21` was “inactive”; that for `CC(C)COC(=O)c1ccc(N)cc1` was “inactive”.

Turning to `CC[N+](CC)(CC)CCOc1cccc(OCC[N+](CC)(CC)CC)c1OCC[N+](CC)(CC)CC`, the result was inactive. As for `CC/C=C\CCOC(C)OCC` (stereo not given), the compound was called inactive. Turning to `CCCCCCC#CC(=O)OC`, the compound was called inactive. For the compound `CCCCCCCCCCCCCCC(=O)O`, the result was inactive. With `CC[N+](C)(CC)CCOC(=O)C1c2ccccc2Oc2ccccc21`, the outcome was inactive.

For the compound `CC(=O)Nc1ccc(OCC(O)CNC(C)C)cc1` (stereo not given), the result was inactive. Consider `CC(C(=O)O)c1cccc(Oc2ccccc2)c1` (stereo not given), for which the outcome was inactive. As for `CC(C)(C)c1ccc(-c2ccc(C(C)(C)C)cc2)cc1`, the call was inactive. For the compound `CCCO[Si](OCCC)(OCCC)OCCC`, the outcome was inactive. `C1CCC2(CCCCO2)OC1`: the result was inactive. The value for `CCCc1ncc(C[n+]2ccccc2C)c(N)n1` was “inactive”; that for `CC(CO)(CO)[N+](=O)[O-]` was “inactive”. For `CCOC(=O)C1=NOC(c2ccccc2)(c2ccccc2)C1`, the result was inactive.
